# Screens from PubChem.
# Sampled rows, rich in hits. Any-hit rate of the full collection: about 5.7%.
# rCAG binder: binds r(CAG) RNA repeats; inhibition, % at 3 µM; 370,000 compounds, 1.3% hits; r(CAG) RNA repeat, TO-PRO-1 dye displacement fluorescence; AID 651821;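 active = inhibition above the plate cutoff, the mean of all test compounds on that plate plus 3 SD, cut at about 35% in these data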;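 also: 0% = DMSO alone and 100% = 100 µM mitoxantrone as full dye displacement; higher means more dye released from RNA so lower well fluorescence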
# MPTP block: permeability transition pore inhibition; isolated mouse mitochondria, Ca2+ swelling absorbance, 30 min; inhibition, % at 10 µM; 360,000 compounds, 1.4% hits;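 active = inhibition of 50% or more, scaled per plate between neutral and stimulator controls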;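 also: 0% = DMSO wells given calcium and 100% = 1 mM EGTA wells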
# FAS TE block: FAS thioesterase (human) inhibition; P49327; recombinant FAS-TE, OMFH fluorogenic substrate, fluorescence endpoint; inhibition, % at 15 µM; 360,000 compounds, 0.67% hits; AID 602261;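 active = compounds whose normalised, plate-corrected inhibition of enzyme fluorescence in the single-dose primary screen is 50% or more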;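 also: 0% = DMSO with enzyme and 100% = substrate without enzyme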
# Target sequence (P49327 whole entry, looked up): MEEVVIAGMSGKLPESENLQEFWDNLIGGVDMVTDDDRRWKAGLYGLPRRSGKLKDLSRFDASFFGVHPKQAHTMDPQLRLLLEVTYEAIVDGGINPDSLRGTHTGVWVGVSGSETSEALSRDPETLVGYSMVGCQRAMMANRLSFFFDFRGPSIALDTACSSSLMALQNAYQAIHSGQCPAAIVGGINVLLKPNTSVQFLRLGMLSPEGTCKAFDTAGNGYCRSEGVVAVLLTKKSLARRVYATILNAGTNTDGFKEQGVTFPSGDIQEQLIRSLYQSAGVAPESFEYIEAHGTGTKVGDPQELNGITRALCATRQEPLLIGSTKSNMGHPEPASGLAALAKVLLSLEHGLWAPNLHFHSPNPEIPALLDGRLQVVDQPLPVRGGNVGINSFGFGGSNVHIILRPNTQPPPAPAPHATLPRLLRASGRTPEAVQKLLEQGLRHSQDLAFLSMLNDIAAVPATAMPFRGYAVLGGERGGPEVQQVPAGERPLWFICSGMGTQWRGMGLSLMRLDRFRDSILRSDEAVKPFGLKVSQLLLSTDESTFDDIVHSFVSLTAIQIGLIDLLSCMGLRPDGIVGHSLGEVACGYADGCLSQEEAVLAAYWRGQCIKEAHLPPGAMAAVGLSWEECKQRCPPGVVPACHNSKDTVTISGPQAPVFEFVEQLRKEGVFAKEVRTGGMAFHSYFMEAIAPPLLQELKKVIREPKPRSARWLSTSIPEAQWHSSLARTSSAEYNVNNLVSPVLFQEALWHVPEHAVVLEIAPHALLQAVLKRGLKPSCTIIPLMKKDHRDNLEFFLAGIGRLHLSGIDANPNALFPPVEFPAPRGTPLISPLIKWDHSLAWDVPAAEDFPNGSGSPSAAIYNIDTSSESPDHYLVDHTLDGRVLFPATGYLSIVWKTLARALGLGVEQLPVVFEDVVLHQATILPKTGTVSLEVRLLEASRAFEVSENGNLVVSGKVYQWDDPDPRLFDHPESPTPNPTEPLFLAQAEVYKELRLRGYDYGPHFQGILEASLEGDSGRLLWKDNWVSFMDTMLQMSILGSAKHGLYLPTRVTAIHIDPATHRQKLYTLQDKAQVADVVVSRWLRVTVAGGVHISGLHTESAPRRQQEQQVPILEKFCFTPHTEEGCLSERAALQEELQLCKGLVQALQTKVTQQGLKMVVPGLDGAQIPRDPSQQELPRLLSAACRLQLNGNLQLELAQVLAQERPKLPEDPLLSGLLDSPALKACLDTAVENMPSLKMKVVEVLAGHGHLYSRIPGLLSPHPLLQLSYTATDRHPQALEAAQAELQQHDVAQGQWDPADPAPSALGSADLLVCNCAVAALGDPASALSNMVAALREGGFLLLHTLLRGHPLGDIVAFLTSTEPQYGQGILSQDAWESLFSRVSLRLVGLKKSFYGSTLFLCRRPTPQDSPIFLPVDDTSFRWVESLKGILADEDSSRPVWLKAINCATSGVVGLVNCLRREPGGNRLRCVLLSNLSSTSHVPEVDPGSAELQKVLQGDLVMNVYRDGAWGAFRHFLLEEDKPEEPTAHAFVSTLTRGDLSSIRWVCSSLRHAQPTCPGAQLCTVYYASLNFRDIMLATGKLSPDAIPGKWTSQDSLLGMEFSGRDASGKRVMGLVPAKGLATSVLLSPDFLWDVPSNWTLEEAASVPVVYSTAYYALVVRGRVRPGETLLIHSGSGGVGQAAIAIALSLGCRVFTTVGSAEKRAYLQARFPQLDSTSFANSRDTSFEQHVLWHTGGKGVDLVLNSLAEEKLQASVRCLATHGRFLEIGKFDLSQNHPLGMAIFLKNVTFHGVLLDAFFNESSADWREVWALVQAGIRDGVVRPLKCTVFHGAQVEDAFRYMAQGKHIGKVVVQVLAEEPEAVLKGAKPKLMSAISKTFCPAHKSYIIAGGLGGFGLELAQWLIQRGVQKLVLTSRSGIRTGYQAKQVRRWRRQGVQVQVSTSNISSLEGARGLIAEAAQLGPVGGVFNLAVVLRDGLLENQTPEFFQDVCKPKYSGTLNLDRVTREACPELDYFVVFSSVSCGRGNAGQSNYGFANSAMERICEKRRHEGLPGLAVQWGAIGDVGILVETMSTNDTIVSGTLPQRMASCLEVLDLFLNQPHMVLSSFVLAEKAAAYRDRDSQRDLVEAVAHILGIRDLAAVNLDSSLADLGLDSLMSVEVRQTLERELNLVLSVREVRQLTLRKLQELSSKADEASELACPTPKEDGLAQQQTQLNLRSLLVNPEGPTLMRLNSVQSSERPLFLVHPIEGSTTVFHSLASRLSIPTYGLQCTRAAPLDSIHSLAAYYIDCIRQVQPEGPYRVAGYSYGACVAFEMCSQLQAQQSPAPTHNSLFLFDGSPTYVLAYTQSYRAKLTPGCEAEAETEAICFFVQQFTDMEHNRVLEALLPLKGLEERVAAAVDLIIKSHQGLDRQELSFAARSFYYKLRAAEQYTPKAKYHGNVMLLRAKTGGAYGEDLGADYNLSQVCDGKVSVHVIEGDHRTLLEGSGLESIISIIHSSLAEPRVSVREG
# Myeloid diff 2: promotes myeloid progenitor differentiation. ER-HoxA9 myeloid progenitors, lysozyme-GFP differentiation, flow cytometry. calls only at 10 µM. 360,000 compounds, 1% hits;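 active = normalized GFP-positive differentiation at or above the plate's own cutoff, the solvent-only control mean plus 3 SD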;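 also: cells exposed to compound for four days before flow analysis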
# GRIN3A LBD mod: modulators (binders) of human NR3A ligand-binding domain | NR3A LBD differential scanning fluorimetry, Tm shift; 0% = protein alone, 100% = glycine-bound protein | Tm shift relative to glycine control, % at 25 µM | 340,000 compounds, 2.5% hits | AID 1259313;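 active = melting temperature shift of at least 10% of the positive control shift, at one fixed dose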
# * marks the source's active call; other numbers are inactive results; i = inactive; ? = inconclusive; . = not tested or not shown; + = active, no number.
SMILES,rCAG binder,MPTP block,FAS TE block,Myeloid diff 2,GRIN3A LBD mod
O=[N+]([O-])c1ccc(C2=NN(c3ccccc3)C(c3ccco3)C2)cc1 (stereo not given),-6.5,3.8,8.8,+,339.5*
O=[N+]([O-])c1ccc2cn[nH]c2c1,4.8,0.9,-1.0,i,14.3*
CCn1c2ccccc2c2cc(NC(=O)COC(=O)c3cccc(F)c3F)ccc21,7.0,.,.,.,.
O=C(c1cccc(S(=O)(=O)NCc2ccccc2)c1)N1CCN(Cc2ccccc2)CC1,-7.3,0.3,-1.9,i,15.1*
CCN(C(=O)[C@@H](C1CC1)[C@@H](O)c1ccc(C(C)=O)cc1)c1ccccc1,-0.6,.,.,.,.
CC(C)c1ccc(NC(=O)c2ccc(-c3ccnn3C)c3ccoc23)cc1,.,-1.6,16.4,i,.
CCc1ccc([C@H]2C(C(=O)O)=C[C@@H](CC)N2S(=O)(=O)c2ccc(C)cc2)cc1,21.0,-0.7,-3.2,i,-1.9
Cn1nc(-c2ccccc2)c(CSc2ccccc2Cl)c1Cl,4.0,-0.2,22.1,+,1.4
CCOC(=O)c1cccc(NC(=O)CN(C)S(=O)(=O)c2cc(OC)ccc2OC)c1,2.2,.,.,.,.
Cc1c(C(=O)N(C)Cc2nc3ccccc3c(=O)[nH]2)oc2ccccc12,1.9,-0.5,-1.6,+,0.4
COc1ccc(NC(=O)Nc2nnc(C(C)(C)C)s2)cc1,30.4,13.3,2.9,?,-7.6
CCn1c(=S)sc2c(=O)n(CC(=O)Nc3ccc(Cl)cc3)c(C)nc21,4.7,8.9,16.9,i,15.1*
O=C(Nc1cccc(Cl)c1)OCCOCCOC(=O)Nc1cccc(Cl)c1,3.3,0.9,32.0,i,36.1*
CC(C)(C)NC(=O)CN(Cc1ccc2c(c1)OCO2)C(=O)CNS(=O)(=O)c1ccccc1,-0.5,-4.3,-3.3,i,-3.0
CC(=O)c1ccc(NC(=O)c2ccc(COc3ccccc3[N+](=O)[O-])o2)cc1,2.9,-1.6,1.1,i,12.6*
Nc1c(C=C2C=CC(=O)C=C2)c(=O)nc2sc(CC(=O)N3CCCCC3)nn12,19.5,-1.0,-7.5,i,-0.1
Oc1ccc(N=Nc2n[nH]c(-c3ccc(Cl)cc3)n2)cc1,10.2,2.0,1.0,i,23.7*
CC(=O)N1N=C(c2ccco2)CC1c1cc2cc(C)ccc2nc1Cl (stereo not given),3.6,1.7,3.5,+,-0.2
C=CCn1c(N)c(C(=O)Nc2ccccc2)c2nc3ccccc3nc21,16.9,4.8,17.0,.,12.9*
O=C(NCc1cccs1)c1noc2c1CCCC2,-1.8,0.6,-3.9,i,11.2*
COc1ccc(OCC(O)Cn2cnc(-c3ccc(Br)cc3)c2)cc1 (stereo not given),-4.0,1.7,14.1,i,-10.3
COc1ccc(C2CC(c3ccc(C(F)(F)F)cc3)=NN2c2ccc(S(N)(=O)=O)cc2)cc1 (stereo not given),6.8,1.9,24.1,i,107.3*
CCOC(=O)c1ccc(Nc2nc(C(=O)OCC)nc3ccccc23)cc1,1.4,-0.3,16.6,i,-2.0
COc1ccc(C(=O)Nc2cc(S(=O)(=O)N3CCCCC3)ccc2C)cc1,6.8,1.2,2.1,i,.
Cc1cc(CN2CCCCC2C(=O)Nc2ccc(Oc3cccnc3)cc2)oc1C (stereo not given),-4.4,2.1,1.0,i,0.6
SMILES,rCAG binder,MPTP block,FAS TE block,Myeloid diff 2,GRIN3A LBD mod
COc1ccc(C2CC(=O)N3CN(Cc4ccco4)CSC3=C2C#N)cc1 (stereo not given),28.3,2.4,-2.6,i,-3.9
COc1ccc(-n2cnc(=S)[nH]c2=S)cc1,2.9,-0.1,-0.1,i,17.7*
COc1ccc(NS(=O)(=O)c2cccc(C(=O)N/N=C/c3c(F)c(F)c(F)c(F)c3F)c2)cc1,14.8,13.0,12.8,i,11.9*
COc1ccc(C)cc1NC(=O)c1ccc2c(O)c(S(=O)(=O)c3ccccc3)c(=O)[nH]c2c1,7.8,4.4,-7.3,i,-0.9
Cc1cccc(CS(=O)(=O)c2nnc([C@H](Cc3ccccc3)NC(=O)OC(C)(C)C)o2)c1,.,1.1,56.6*,i,1.3
Cc1ccc(N2CCN(S(=O)(=O)c3nnc(NC(=O)c4ccccc4)s3)CC2)cc1,9.8,2.9,1.7,i,10.0*
COC(=O)[C@]12C[C@H](CC(=O)N3CCCCC3)C(=O)N(CCC3=CCCCC3)C1=C[C@H](C(C)(C)C)O[C@@H]2C,-0.8,.,.,.,.
COc1ccc2c(c1)[C@]1(C(=O)N2C)C2=C(CCCC2=O)Oc2cc(C)oc(=O)c21,2.2,.,.,.,.
O=C(Nc1nc(-c2cc3ccccc3oc2=O)cs1)c1ccc(Br)o1,3.0,1.9,14.2,i,29.1*
CCc1ccc(-c2nc(SCC(=O)N(CCOC)c3c(N)n(Cc4ccccc4)c(=O)[nH]c3=O)n[nH]2)cc1,-3.5,-0.7,-4.4,i,-1.3
O=C(N[C@@H](Cc1cccnc1)C(=O)N1CCC[C@H]1C(=O)NC1CCCC1)c1cccs1,2.3,.,.,.,.
COc1ccc(OC)c(NC(=O)Nc2nc(C(N)CCc3ccccc3)cs2)c1 (stereo not given),17.0,3.4,-7.5,i,.
CCc1ccc(C2NC(=S)NC3=C2C(=O)CC(C)(C)C3)cc1 (stereo not given),0.6,0.0,-5.8,i,21.3*
CC1=Nc2ccccc2/C1=C/c1c(C)[nH]c2ccccc12,.,2.2,5.9,+,0.2
CC1Nc2ccc(C(=O)NC3CCCCC3)cc2NC1=O (stereo not given),0.7,-0.3,-17.9,+,0.2
CCCCC/C=C\C/C=C\C/C=C\CCCCC(=O)O,30.2,-3.0,6.1,+,-3.5
COC(=O)Nc1nc2ccc(-c3n[nH]c(=O)c4ccccc34)cc2[nH]1,4.0,-1.8,-12.7,+,1.3
O=S1(=O)c2ccc(Br)cc2OCCC2CCCCN21 (stereo not given),0.4,.,.,.,.
COc1cccc(NC(=O)CN(C)C(=O)c2ccc(NC(=O)CC3SC(N4CCCCC4)=NC3=O)cc2)c1 (stereo not given),-1.1,-1.9,-5.9,i,4.5
O=C(O)c1cccc(N/N=C/c2ccc(F)c(F)c2)c1,6.8,-1.6,-2.7,i,0.1
CCOC(=O)[C@]12CCC=C1N(Cc1ccc3c(c1)OCO3)C(=O)[C@H](CC(=O)N1CCC(c3ccccc3)CC1)C2,6.2,-1.7,14.0,i,.
O=C1NC(=S)N/C1=C/c1cc([N+](=O)[O-])ccc1O,3.4,-3.8,-1.9,i,-2.8
CC(C)C[C@H]1CNC(=S)N1C[C@H]1CCCN1C[C@H](Cc1ccccc1)N1C[C@H](Cc2ccc(O)cc2)N(CC2CCCCC2)C1=S,8.9,6.2,-96.1,+,.
CCNC(=S)NNC(=O)c1cc(-c2ccccc2C)nc2ccccc12,.,-0.2,-1.0,i,-8.3
C/C(=N\Nc1ccc([N+](=O)[O-])cc1)c1ccc(-n2nncc2C)cc1,15.7,12.3,-9.9,i,3.9
Cc1ccc(N2CCN(c3ccc(C)cc3)C(CC(=O)O)C2=O)cc1 (stereo not given),8.1,-0.7,-3.6,+,-2.4
CCOC(=O)C1=C(C(=O)OCC)C2N(Cc3ccc(Br)cc3)c3ccccc3[C@@]23C[C@@H](C(=O)OC)N(S(=O)(=O)c2cccs2)C3=N1 (stereo not given in full),11.0,.,.,.,.
Nc1nnc(-c2ccc(Cl)cc2Cl)s1,4.9,-0.8,-5.2,i,12.1*
